Holding throughout (experiment): growth (OD600 after 10 h); higher = more growth (less inhibition)
Assay [1] deals with E. coli TESEC Alr+ wild-type control. Conditions: compound 0.1 mM; raw OD600 reference: median of DMSO wells 0.241, cell-free background 0.041. The procedure:
(§1)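 TESEC Mtb Alr E. coli, or the Alr+ wild-type control, in 384-well plates with Prestwick library compounds at 0.1 mM and 1% DMSO, across arabinose induction levels of 1E3 to 1E7 nM. Growth is read as OD600 after 10 h at 37 °C in triplicate biological replicates.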

Assay [2] concerns E. coli TESEC Mtb Alr. Conditions: compound 0.1 mM. As for the experimental part:
as §1

The test system of another assay is E. coli TESEC Mtb Asd. Particulars: compound 0.1 mM. The procedure: (§2)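 TESEC E. coli strains in which the native enzyme is deleted and replaced by arabinose-inducible Mtb Asd, DapB, CysH or TrpD, each grown in its selective medium. Strains were screened against the Prestwick library at 0.1 mM and 1% DMSO in 384-well format at low and high arabinose induction. Growth is read as OD600 after 10 h in triplicate.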

Assay [3] concerns E. coli TESEC Mtb Alr. Conditions: compound 0.1 mM. As for the experimental part: (§3)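 TESEC Mtb Alr E. coli (ΔaraC ΔtolC ΔentC Δalr ΔdadX, arabinose-inducible Mtb Alr) or the Alr+ wild-type control strain, grown in defined M9-fructose medium without D-alanine in 96-well plates with Prestwick library compounds at 0.1 mM and 1% DMSO. Low Alr induction is 0.1 µM arabinose and high induction is 10 mM arabinose.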
This is another data set of the same source.

A further assay has as its system E. coli TESEC Mtb DapB. Conditions: compound 0.1 mM. The procedure: as §2
Assay [4] concerns E. coli TESEC Alr+ wild-type control. Particulars: compound 0.1 mM; raw OD600 reference: median of DMSO wells 0.49, cell-free background 0.052. As for the experimental part:
as §3

[5] abbreviates: arabinose 1000 nM, raw OD600 reference: median of DMSO wells 0.294, cell-free background 0.041.
Where [6] appears, read: arabinose 10000 nM, raw OD600 reference: median of DMSO wells 0.264, cell-free background 0.041.
Where [7] appears, read: arabinose 100000 nM, raw OD600 reference: median of DMSO wells 0.201, cell-free background 0.041.
[8] abbreviates: arabinose 1000000 nM, raw OD600 reference: median of DMSO wells 0.193, cell-free background 0.041.
The mark [9] stands for this setting: arabinose 10000000 nM, raw OD600 reference: median of DMSO wells 0.146, cell-free background 0.041.
[10] abbreviates: arabinose induction (level): High, raw OD600 reference: median of DMSO wells 0.331, cell-free background 0.041.
[11] abbreviates: arabinose induction (level): Low, raw OD600 reference: median of DMSO wells 0.417, cell-free background 0.041.
The mark [12] stands for this setting: arabinose 100 nM, raw OD600 reference: median of DMSO wells 0.413, cell-free background 0.052.
Where [13] appears, read: arabinose 10000000 nM, raw OD600 reference: median of DMSO wells […], cell-free background 0.052.
Setting [14] is: arabinose induction (level): High, raw OD600 reference: median of DMSO wells […], cell-free background 0.041.
The mark [15] stands for this setting: arabinose induction (level): Low, raw OD600 reference: median of DMSO wells 0.227, cell-free background 0.041.

SMILES strings stand for the structures. Where a name gives a salt, the structure may show the parent alone. ± gives the standard deviation of the averaged measurements.

With `CCNCC(O)c1cccc(O)c1` (stereo not given) [Etilefrine hydrochloride], the growth in assay [1] is 0.247 ± 0.0026; in the assay with E. coli TESEC Mtb Alr [2] (setting [5]), 0.3085 ± 0.0027; in the assay with E. coli TESEC Mtb Alr [2] (setting [6]), 0.261 ± 0.012; with E. coli TESEC Mtb Alr [2] (setting [7]) it was 0.188 ± 0.018; in the assay on E. coli TESEC Mtb Alr [2] (setting [8]), 0.193 ± 0.0032; in the assay with E. coli TESEC Mtb Alr [2] (setting [9]), 0.134 ± 0.0026. The growth in the assay on E. coli TESEC Mtb Asd (setting [10]) came out at 0.211 ± 0.025; with E. coli TESEC Mtb Asd (setting [11]), 0.367 ± 0.035; with E. coli TESEC Mtb Alr [3] (setting [12]) it was 0.409 ± 0.015; in the assay with E. coli TESEC Mtb Alr [3] (setting [13]) it was 0.345 ± 0.023.

In the case of `COc1ccc(Cc2nccc3cc(OC)c(OC)cc23)cc1OC` [Papaverine hydrochloride], the growth turned out to be 0.153 ± 0.0032 in assay [1]; 0.133 ± 0.013 with E. coli TESEC Mtb Asd (setting [10]); 0.262 ± 0.035 with E. coli TESEC Mtb Asd (setting [11]); 0.397 ± 0.0098 with E. coli TESEC Mtb Alr [3] (setting [12]); 0.22 ± 0.0059 in the assay on E. coli TESEC Mtb Alr [3] (setting [13]).

With `CCn1cc(C(=O)O)c(=O)c2cc3c(cc21)OCO3` [Oxolinic acid], the growth was 0.0726 ± 0.0019 in assay [1]; 0.05577 ± 0.00049 with E. coli TESEC Mtb Alr [2] (setting [5]); 0.0509 ± 0.00026 in the assay on E. coli TESEC Mtb Alr [2] (setting [6]); 0.0646 ± 0.0014 with E. coli TESEC Mtb Alr [2] (setting [7]); 0.0934 ± 0.0036 in the assay on E. coli TESEC Mtb Alr [2] (setting [8]); 0.123 ± 0.0027 in the assay with E. coli TESEC Mtb Alr [2] (setting [9]). Also, the growth in the assay on E. coli TESEC Mtb Asd (setting [10]) was 0.156 ± 0.011; in the assay on E. coli TESEC Mtb Asd (setting [11]), 0.149 ± 0.011; with E. coli TESEC Mtb Alr [3] (setting [12]), 0.0698 ± 0.0013; with E. coli TESEC Mtb Alr [3] (setting [13]) it was 0.0582 ± 0.0011.

Take `C[C@]12COC(=O)C[C@@H]1CC[C@@H]1[C@@H]2CC[C@@]2(C)[C@H]1CC[C@]2(C)O` [Oxandrolone]: the growth came out at 0.157 ± 0.0027 in assay [1]; 0.148 ± 0.0058 in the assay with E. coli TESEC Mtb Asd (setting [10]); 0.319 ± 0.033 with E. coli TESEC Mtb Asd (setting [11]); 0.14 ± 0.0074 in the assay with E. coli TESEC Mtb DapB (setting [14]); 0.154 ± 0.015 with E. coli TESEC Mtb DapB (setting [15]); 0.42 ± 0.0079 in the assay on E. coli TESEC Mtb Alr [3] (setting [12]). Further, the growth in the assay with E. coli TESEC Mtb Alr [3] (setting [13]) worked out at 0.246 ± 0.019.

For the molecule `O=P1(NCCCl)OCCCN1CCCl` (stereo not given) [Ifosfamide], the growth came to 0.233 ± 0.012 in assay [1]; 0.301 ± 0.027 in the assay with E. coli TESEC Mtb Alr [2] (setting [5]); 0.2741 ± 0.0022 in the assay on E. coli TESEC Mtb Alr [2] (setting [6]); 0.175 ± 0.022 in the assay with E. coli TESEC Mtb Alr [2] (setting [7]); 0.192 ± 0.0026 in the assay with E. coli TESEC Mtb Alr [2] (setting [8]); 0.137 ± 0.0089 with E. coli TESEC Mtb Alr [2] (setting [9]). Also, the growth in the assay with E. coli TESEC Mtb Asd (setting [10]) stood at 0.374 ± 0.074; in the assay with E. coli TESEC Mtb Asd (setting [11]), 0.48 ± 0.032; in the assay on E. coli TESEC Mtb Alr [3] (setting [12]), 0.417 ± 0.011; in the assay with E. coli TESEC Mtb Alr [3] (setting [13]), 0.359 ± 0.01.

In the case of `C[N+]1(C)CCOC(O)(c2ccc(-c3ccc(C4(O)C[N+](C)(C)CCO4)cc3)cc2)C1` (stereo not given) [Hemicholinium bromide], the growth in assay [1] was determined as 0.227 ± 0.013; in the assay on E. coli TESEC Mtb Alr [2] (setting [5]), 0.298 ± 0.02; in the assay with E. coli TESEC Mtb Alr [2] (setting [6]) it was 0.276 ± 0.0044; in the assay on E. coli TESEC Mtb Alr [2] (setting [7]) it was 0.229 ± 0.025; with E. coli TESEC Mtb Alr [2] (setting [8]), 0.1741 ± 0.00078; in the assay on E. coli TESEC Mtb Alr [2] (setting [9]), 0.195 ± 0.0053. Also, the growth turned out to be 0.352 ± 0.026 with E. coli TESEC Mtb Asd (setting [10]), 0.281 ± 0.069 with E. coli TESEC Mtb Asd (setting [11]), 0.403 ± 0.0081 with E. coli TESEC Mtb Alr [3] (setting [12]) and 0.397 ± 0.015 in the assay with E. coli TESEC Mtb Alr [3] (setting [13]).

With `CC(=O)OCC(=O)[C@H]1CC[C@H]2[C@@H]3CC[C@H]4C[C@H](O)CC[C@]4(C)[C@H]3C(=O)C[C@]12C` [Alfadolone acetate], the growth in assay [1] was 0.15 ± 0.0034; with E. coli TESEC Mtb Asd (setting [10]), 0.289 ± 0.075; with E. coli TESEC Mtb Asd (setting [11]), 0.19 ± 0.0093; in the assay with E. coli TESEC Mtb DapB (setting [14]), 0.137 ± 0.0076; in the assay on E. coli TESEC Mtb DapB (setting [15]), 0.157 ± 0.03; in assay [4], 0.474 ± 0.013. Besides, the growth amounted to 0.395 ± 0.007 with E. coli TESEC Mtb Alr [3] (setting [12]) and 0.257 ± 0.0074 with E. coli TESEC Mtb Alr [3] (setting [13]).

As to `C1CCc2nnnn2CC1` [Pentylenetetrazole], the growth was determined as 0.255 ± 0.011 in assay [1]; 0.282 ± 0.018 in the assay on E. coli TESEC Mtb Alr [2] (setting [5]); 0.275 ± 0.0089 in the assay with E. coli TESEC Mtb Alr [2] (setting [6]); 0.233 ± 0.021 in the assay on E. coli TESEC Mtb Alr [2] (setting [7]); 0.187 ± 0.0053 with E. coli TESEC Mtb Alr [2] (setting [8]); 0.141 ± 0.007 in the assay with E. coli TESEC Mtb Alr [2] (setting [9]). Also, the growth in the assay with E. coli TESEC Mtb Asd (setting [10]) amounted to 0.402 ± 0.0048; with E. coli TESEC Mtb Asd (setting [11]), 0.431 ± 0.017; in the assay with E. coli TESEC Mtb Alr [3] (setting [12]), 0.408 ± 0.011; in the assay with E. coli TESEC Mtb Alr [3] (setting [13]) it was 0.367 ± 0.022.

Values taken from the supplement of paper PMC9262897, “Low-cost anti-mycobacterial drug discovery using engineered E. coli” (Nature Communications, 2022).
